Compound activity as filed in PubChem BioAssay.
MLLE-PAM2 inh – inhibitors of PABP1 MLLE–PAM2 peptide binding, primary screen, biochemical, fluorescence polarization, FITC-PAM2, GST-MLLE; inhibition, % at 20 µM; Polyadenylate-binding protein 1 (Homo sapiens), P11940; hit rate 0.36% among 360,000; in the data active = inhibition above about 35%, passing the limit was not always enough;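 also: plate controls were DMSO wells with GST-MLLE for no effect and wells lacking GST-MLLE protein for full effect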
Target sequence (P11940 whole entry, looked up): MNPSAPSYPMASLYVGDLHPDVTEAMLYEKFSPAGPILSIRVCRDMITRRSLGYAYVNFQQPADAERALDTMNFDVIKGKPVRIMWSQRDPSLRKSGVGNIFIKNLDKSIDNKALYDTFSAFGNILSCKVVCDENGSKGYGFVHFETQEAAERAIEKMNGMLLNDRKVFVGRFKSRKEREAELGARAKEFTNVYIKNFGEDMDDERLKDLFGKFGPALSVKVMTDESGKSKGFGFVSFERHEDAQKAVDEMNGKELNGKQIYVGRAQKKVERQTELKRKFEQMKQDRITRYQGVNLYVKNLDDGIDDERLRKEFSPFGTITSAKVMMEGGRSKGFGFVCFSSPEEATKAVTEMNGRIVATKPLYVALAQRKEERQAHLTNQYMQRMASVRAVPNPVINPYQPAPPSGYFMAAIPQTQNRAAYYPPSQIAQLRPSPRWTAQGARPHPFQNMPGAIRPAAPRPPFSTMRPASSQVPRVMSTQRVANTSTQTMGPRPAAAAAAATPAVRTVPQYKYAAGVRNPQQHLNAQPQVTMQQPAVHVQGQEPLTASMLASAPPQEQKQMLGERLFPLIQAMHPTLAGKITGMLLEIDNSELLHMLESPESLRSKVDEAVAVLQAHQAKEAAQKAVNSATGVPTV
eIF4E-4G inh – eIF4E–eIF4G protein interaction inhibitors, primary screen, biochemical, uHTS, TR-FRET, eIF4GI fragment | Eukaryotic translation initiation factor 4E (Mus musculus) + Eukaryotic translation … | TR-FRET eIF4E-eIF4GI(517-606) binding, 2 h | inhibition, % at 21.7 µM | hit rate 0.37% among 220,000 | AID 782, 2007;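 active = inhibition above about 30%, limit read from the data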;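 also: 0% = full FRET control wells and 100% = background wells lacking eIF4GI fragment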
eIF4H FP inh – human eIF4H binding inhibitors, primary screen, translation initiation inhibitor project, biochemical, uHTS, fluorescence polarization | inhibition, % at 35 µM | Eukaryotic translation initiation factor 4H (Homo sapiens), Q15056 | eIF4H fluorescence polarization binding assay | hit rate 0.94% among 290,000;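 also: calls also rest on retests at 20 µM and on dose response follow-up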
PABP FP inh – PABP poly(A) RNA binding inhibitors, primary screen, biochemical, fluorescence polarization, uHTS. Polyadenylate-binding protein 1 (Homo sapiens), P11940. calls only at 35 µM. hit rate 1% among 290,000;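 also: calls also rest on retests at 20 µM and on dose response follow-up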
Numbers without * were called inactive; i = inactive; ? = inconclusive; / = no result shown; + = active, no number; [ ] = remark or other dose. This is a sample that favours compounds with a hit; in the whole collection about 1.5% have one here. Unless noted, no rule for the calls is given here.

SMILES	MLLE-PAM2 inh	eIF4E-4G inh	eIF4H FP inh	PABP FP inh
Cc1ccccc1CSCC1Nc2ccc(C(=O)NCCc3ccccc3)cc2NC1=O (configuration not stated)	-123.3	/	/	/
N#CC1=C(N)OC2=C(CC/C2=C\c2ccccc2Cl)C1c1ccccc1Cl (configuration not stated)	101.6	3.9	58.9	+
Cc1ccc(/C=C2/NC(=O)N(Cc3ccc(Br)cc3)C2=O)o1	16.5	12.0	13.0	i
O=C(COC(=O)c1ccccc1O)Nc1ncc(Cl)cc1Cl	-0.1	19.8	73.6	+
O=[N+]([O-])c1cc(Br)c(O)c(/C=N/Nc2nnnn2-c2cccc3ccccc23)c1	-16.1	44.2*[fluorescence artefact?]	48.8	i
CC1CCN(C(=S)c2ccc(O)cc2)CC1	37.4*	-4.2	-0.2	i
Fc1ccc(Br)cc1C1C=C(c2cccnc2)Nc2ncnn21 (configuration not stated)	47.8*	-0.8	4.8	i
CCC(=O)NCCCc1nc2ccccc2n1Cc1ccccc1F	1.3	-5.7	-8.6	+
Cc1ccc2cc(C#N)c(N3CCCC3)nc2c1C	-11.6	/	5.5	i
CCOc1ccc(NC(=O)Cn2nnc3c(cnn3-c3ccc(F)cc3)c2=O)cc1	6.0	-2.5	1.7	i
CCc1ccc(C2C(C#N)=C(N)C(C#N)(C#N)C3=CCC(C(C)(C)C)CC32)cc1 (configuration not stated)	47.8	-3.9	83.8*	i
CCOC(=O)C1=C(C)NC(SC)=C(C#N)C1CC(C)C (configuration not stated)	13.4	44.1*	-1.7	i
O=C(Nc1ccc(S(=O)(=O)Nc2nccs2)cc1)c1ccc(S(=O)(=O)N2CCOCC2)cc1	4.5	4.5	15.1	i
Cn1c(SCC(=O)Nc2nncs2)nnc1C1CC1	-11.3	/	89.5*	+
Cc1cc(C)n2cc(CSc3nnc(SCc4cn5c(C)cc(C)nc5n4)s3)nc2n1	/	-3.7	-9.3	i
O=c1cc(-c2ccc(O)cc2)oc2cc(O)c(C3OC(CO)C(O)C(O)C3O)c(O)c12 (configuration not stated)	10.4	3.3	66.9*	+
COc1cc(N=c2ssnc2Cl)c(OC)cc1Cl	16.5	72.8*[fluorescence artefact?]	-2.3	i
O=C(NCCCN1CCCC1)c1[nH]c(C(F)(F)F)nc1-c1ccccc1	5.5	/	/	/
O=C(COC(=O)c1cccc(NS(=O)(=O)c2ccc(F)c(F)c2)c1)NC(=O)NC1CCCC1	-4.4	-1.0	85.3	+
O=C(NCc1ccco1)c1c2c(nc3ccccc13)CCC2	5.7	/	89.1*	+
COc1cc(/C=N/NC(=O)CSc2n[nH]c(=O)[nH]c2=O)cc(OC)c1O	5.9	8.1	12.7	+
COc1cc(OC)c(-c2nn3c(-c4ccco4)nnc3s2)cc1OC	2.7	6.5	75.4*	i
CCOC(=O)c1cc(CC)sc1/N=C/C1=C(O)CCCC1=O	13.6	17.2	71.9	+
Cc1cc2ncn(C(=O)c3cc(-c4ccccc4)nc4ccccc34)c2cc1C	11.2	-0.2	+	+
C=CCN(Cc1ccc(Br)s1)C(=O)c1ccc(OCc2c(C)noc2C)cc1	-0.1	/	/	/
SMILES	MLLE-PAM2 inh	eIF4E-4G inh	eIF4H FP inh	PABP FP inh
O=C(CSc1c2c(nc3ccccc13)CCCC2)NCc1ccco1	22.7	1.1	5.9	i
Cc1ccccc1NC(=O)Cn1c(NCC(C)O)nc2ccccc21 (configuration not stated)	-1.8	1.8	0.6	i
CC1CC(=O)c2c(cc3c(-c4c(O)cc(O)c5c(O)c6c(cc45)OC(C)CC6=O)c(O)cc(O)c3c2O)O1 (configuration not stated)	-8.5	26.9	100.2*	+
S=C(NC1CCCCC1)NN1CCCCCC1	-32.8	/	/	/
N#CC(c1nc2ccccc2nc1N1CCCC1)S(=O)(=O)c1ccccc1 (configuration not stated)	23.0	1.0	?	?
Cn1nc(C(C)(C)C)cc1C(=O)Sc1cccc(Br)c1	44.1*	-0.5	-2.3	i
Cn1nnnc1SCc1nc2scc(-c3ccccc3)c2c(=O)[nH]1	-29.0	1.4	4.0	i
COC/C=C/C1=CC2=CC(=O)C(C)(OC(=O)c3cnc4ccccc4n3)C(=O)C2=CN1CC(C)C (configuration not stated)	10.8	/	/	/
CCN1C(=O)CC(C(=O)NCCc2ccc(S(N)(=O)=O)cc2)SC1=Nc1ccc(OC)cc1 (configuration not stated)	0.6	1.2	+	+
COC(=O)/C(=C/c1ccco1)NC(=O)c1ccccc1	4.3	16.6	16.8	i
O=C(c1ccco1)[C@@H]1[C@@H]2C(=O)N(c3ccccc3)C(=O)[C@@H]2C2c3ccccc3C=CN21 (some centres not stated)	37.0	/	53.7	i
O=[N+]([O-])c1ccc2c([N+](=O)[O-])ccc3c2c1CC3	8.6	/	/	/
CCCCOC(=O)Nc1nnc(SCCOc2ccc(C)cc2)s1	10.6	43.5*[fluorescence artefact?]	27.7	i
CCN(c1c(C)n(C)n(-c2ccccc2)c1=O)S(C)(=O)=O	52.0*	-12.8	6.6	i
c1cc(-c2ccoc2)n2ccnc2c1	47.2*	/	/	/
O=C(CSc1nc(O)c(Cc2ccccc2)c(=O)[nH]1)c1ccccc1	40.7*	-7.2	5.3	i
Cc1cc(O)c(C=Nc2ccc(N3CCOCC3)cc2)c(C)c1Cl	-47.7	/	58.0	+
O=C(O)CCCCCN1C(=O)/C(=C\c2ccncc2)SC1=S	31.8	-0.6	-8.6	i
COc1ccc(-n2c(=O)c(CCC(=O)N3CCN(c4ccccc4O)CC3)nc3ccccc32)cc1	5.9	/	/	/
O=C(NC(=S)Nc1ccc(S(=O)(=O)N2CCCC2)cc1)c1cccs1	46.6*	-1.0	5.6	i
CSc1ccccc1NC(=O)CN(C)Cc1c(O)ccc2ccccc12	36.9	/	-2.8	i
COC(=O)c1[nH]c2ccc(C)cc2c1NC(=O)CCN1CCN(C2CCCCC2)CC1	/	-6.0	2.4	i
O=C1CSC(=S)N1/N=C/c1cccnc1	43.5*	-5.5	-7.5	i
O=C(O)CCCCCN1C(=O)/C(=C\c2ccc(-c3ccc(Cl)cc3)o2)SC1=S	-125.1	24.4	53.6*	+
CCc1noc(C)c1C(=O)N1CCN(S(=O)(=O)c2ccccc2C(F)(F)F)CC1	88.3*	/	/	/
CC(=Nc1ccccc1)C1=C(O)CSC1=O	32.0	-0.4	34.2*	+
CC(C)c1ccc(CNC(=O)C2(C)CCCN2C)cc1 (configuration not stated)	2.3	/	/	/
